In the library only some 13% were active in any assay of this set; here they are far more common.
USP10 inh: inhibitors of human USP10 deubiquitinase. Q14694. purified USP10, Ub-rhodamine fluorescence, 60 min. inhibition, % at 20 µM. 47,000 compounds, 1.1% hits. AID 1645856
OTUD3 inh: inhibitors of human OTUD3 deubiquitinase. Q5T2D3. purified OTUD3, Ub-rhodamine fluorescence, 2 h. inhibition, % at 25 µM. 47,000 compounds, 0.7% hits. AID 1645858
USP28 block: blocks human USP28 ubiquitin-rhodamine cleavage; purified USP28, Ub-rhodamine cleavage fluorescence, 30 min; inhibition, % at 25 µM; 47,000 compounds, 3% hits; AID 1645857
USP8 block: inhibitors of human USP8 deubiquitinase; P40818; purified USP8, Ub-rhodamine cleavage fluorescence, 30 min; inhibition, % at 20 µM; 47,000 compounds, 4.2% hits; AID 1645853
Target sequence (P40818 whole entry, looked up): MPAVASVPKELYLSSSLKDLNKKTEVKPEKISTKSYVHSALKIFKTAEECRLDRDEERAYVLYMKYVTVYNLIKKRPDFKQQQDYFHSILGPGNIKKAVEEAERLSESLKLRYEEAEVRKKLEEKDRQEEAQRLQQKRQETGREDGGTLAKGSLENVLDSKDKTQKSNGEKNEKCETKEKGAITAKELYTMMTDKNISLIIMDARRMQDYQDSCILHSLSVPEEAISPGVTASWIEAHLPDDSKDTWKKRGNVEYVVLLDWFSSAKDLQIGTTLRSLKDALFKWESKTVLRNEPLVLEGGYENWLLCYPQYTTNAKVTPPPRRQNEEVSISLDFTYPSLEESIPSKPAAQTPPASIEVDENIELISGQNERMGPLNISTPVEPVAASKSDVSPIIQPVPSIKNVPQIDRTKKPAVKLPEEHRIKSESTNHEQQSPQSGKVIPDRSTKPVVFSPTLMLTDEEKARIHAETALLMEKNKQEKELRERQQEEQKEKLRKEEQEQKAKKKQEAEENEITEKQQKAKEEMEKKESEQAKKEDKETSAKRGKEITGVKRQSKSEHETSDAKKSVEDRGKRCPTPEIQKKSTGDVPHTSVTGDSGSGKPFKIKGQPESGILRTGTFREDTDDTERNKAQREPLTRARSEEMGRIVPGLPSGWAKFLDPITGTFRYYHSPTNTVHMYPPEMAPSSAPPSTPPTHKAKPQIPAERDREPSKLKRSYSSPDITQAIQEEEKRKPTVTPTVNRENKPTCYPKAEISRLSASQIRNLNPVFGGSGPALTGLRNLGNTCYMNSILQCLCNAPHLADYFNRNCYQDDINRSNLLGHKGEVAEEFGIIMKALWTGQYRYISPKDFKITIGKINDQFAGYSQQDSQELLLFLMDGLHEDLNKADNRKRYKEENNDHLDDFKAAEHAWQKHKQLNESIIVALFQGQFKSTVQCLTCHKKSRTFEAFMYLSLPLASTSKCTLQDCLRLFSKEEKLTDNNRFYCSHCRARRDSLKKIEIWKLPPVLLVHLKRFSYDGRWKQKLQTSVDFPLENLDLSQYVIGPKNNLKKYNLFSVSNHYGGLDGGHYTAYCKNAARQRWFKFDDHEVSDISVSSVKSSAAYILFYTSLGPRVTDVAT
USP17 block: blocks human USP17 ubiquitin-rhodamine cleavage | 47,000 compounds, 6.5% hits | A8MUK1 | inhibition, % at 50 µM | purified USP17, Ub-rhodamine cleavage fluorescence, 3 h | AID 1645855
USP30 inh: human USP30 deubiquitinase inhibition; purified USP30, Ub-rhodamine cleavage fluorescence; inhibition, % at 25 µM; 47,000 compounds, 5.3% hits
* = called active by the depositor; i = inactive; . = no result given. No stated cut-off is given here; in the data, active means inhibition above about 30%; inactive means the rest.

SMILES | USP10 inh | OTUD3 inh | USP28 block | USP8 block | USP17 block | USP30 inh
COc1ccc(-c2noc(CCC3CCCC3)n2)cc1OC | 5.7 | -1.2 | -4.3 | 0.0 | 3.8 | -10.3
COc1ccc(-c2cc(=O)c3cc(OC(=O)C4CCCCC4)ccc3o2)cc1 | 5.4 | 7.5 | 6.8 | 15.5 | -37.5 | 1.4
C[C@H]1CCC[C@]2(C)C[C@H]3OC(=O)C(CN4CCCC(C)(C)C4)[C@H]3[C@@H]3O[C@@]132 (some centres undefined) | 0.4 | 11.3 | 8.6 | 18.3 | 12.6 | 16.5
Cn1c(=O)c2c(-c3ccc(F)cc3)c(Nc3ccccc3)oc2n(C)c1=O | -2.2 | 0.0 | 2.5 | -67.4 | -20.1 | -25.0
Cc1ccsc1CN(C)Cc1nc(N)nc(Nc2ccccc2)n1 | -3.1 | 1.5 | . | 1.7 | -21.8 | .
CCOC(=O)c1cc2c(=O)n3ccccc3nc2n(Cc2ccco2)c1=NC(=O)COc1ccc2ccccc2c1 | -17.8 | -40.8 | -29.6 | 10.3 | -6.3 | -257.5
COC(=O)c1cc(OC)cc(O)c1OC(=O)c1c(O)cc2cc(C)oc(=O)c2c1O | -2.4 | -13.1 | -35.5 | -3.8 | -55.6 | -131.7
COc1ccc(CNC(=O)Cc2cc(-c3ccc(Cl)cc3)on2)cc1 | -8.2 | 9.9 | 5.4 | 19.0 | 6.6 | 10.0
CCC(=O)Nc1ccc(-n2cnc(C(=O)NC3CC3)c2)nc1 | -0.5 | -3.0 | -5.7 | -134.1 | -4.4 | -2.0
COc1ccc(/C=C/C(=O)N(Cc2cccc(Cl)c2)C2CCS(=O)(=O)C2)cc1 (centres undefined) | 3.2 | -4.7 | -2.8 | 5.0 | 1.8 | 0.7
CC(=O)c1cccc(NC(=O)c2cc(-c3cccnc3)n[nH]2)c1 | 6.5 | -2.5 | 90.5* | 3.5 | 77.9* | 85.5*
Cc1cccc(C(CC(=O)N2CCN(c3ccccc3)CC2)n2cccc2)c1 (centres undefined) | 2.4 | 8.8 | -7.4 | -5.5 | 1.0 | -0.3
Cc1cc(CN2CCCCC2c2cc(=O)n3ccnc3[nH]2)no1 (centres undefined) | -8.6 | -1.8 | -4.6 | -0.5 | -7.0 | -28.5
O=C(Nc1cccc(-c2ccc(N3CCCC3)nn2)c1)c1c(F)cccc1F | 6.3 | 12.4 | 22.2 | 9.7 | 31.2* | 2.1
O=C(C1CCCCC1)N1CCCC(c2nn(CCOc3ccccc3)c3nccnc23)C1 (centres undefined) | 0.8 | 20.1 | 20.2 | 23.3 | 30.6* | 33.4*
O=C(/C=C/c1ccc(OCc2cccc(Cl)c2)cc1)NC1CCCC1 | 2.2 | 15.6 | 13.9 | 15.9 | 35.9* | 21.6
COc1ccccc1CNC(=O)c1ccc([N+](=O)[O-])c(-c2cnn(C(C)C)c2)c1 | 6.0 | 9.9 | 6.7 | -152.9 | -13.0 | 6.7
CCOC(=O)C1CCN(c2nc3ccccc3n2Cc2cccc(F)c2)CC1 | -11.5 | -7.9 | -8.1 | 0.2 | 6.5 | -58.2
Cn1nc(-c2ccccc2)c2cc(C(=O)N3CCOCC3)sc21 | 1.3 | 3.6 | 2.8 | 1.8 | 0.3 | 12.1
Cc1ccc(OC(C)C(=O)N2CCC(c3nc4ccccc4cc3C(N)=O)CC2)cc1 (centres undefined) | 0.0 | 6.0 | 3.9 | 9.4 | 10.0 | 17.8
COc1cccc(CNC(=O)c2ccc(CSc3nc4ccncc4n3Cc3ccccc3F)cc2)c1 | 8.6 | 6.1 | 34.2* | -4.8 | 35.8* | 53.7*
CCN1C[C@@H]2C[C@]2(c2ccccc2OC)C(=O)c2ncccc21 | -4.1 | -20.0 | 0.9 | 93.8* | 65.0* | -53.7
Cn1ncc2c(NCCc3cccs3)nc(N3CCOCC3)nc21 | 0.8 | -8.1 | -6.4 | -22.6 | -8.7 | -7.1
O=C(CCc1c[nH]c2ccccc12)N1CCN(S(=O)(=O)c2ccc(Cl)cc2)CC1 | -3.1 | 3.3 | 4.4 | 0.4 | -2.8 | -4.2
CS(=O)(=O)N1C[C@H]2N(c3ncccn3)CCC[C@@]2(C(=O)NCC2CC2)C1 | 3.8 | 3.0 | 3.3 | -1.3 | 4.3 | 12.7
SMILES | USP10 inh | OTUD3 inh | USP28 block | USP8 block | USP17 block | USP30 inh
O=C(O)c1ccc(C2Cc3c([nH]c(=O)[nH]c3=O)O2)cc1 (centres undefined) | 2.1 | 9.0 | 78.1* | -52.7 | 23.9 | 75.0*
Cc1cc(C2CC(=O)Nc3c2c(C)nn3-c2nc3ccccc3[nH]2)c(C)s1 (centres undefined) | 3.1 | -10.8 | -8.8 | 30.4* | 50.6* | -10.4
O=C(Cn1c(N2CCC(Cc3ccccc3)CC2)nc2ccccc21)c1ccccc1 | 10.9 | 17.5 | 9.0 | 8.8 | 19.9 | 42.3*
CCc1ccccc1NC(=O)c1c(O)c2cnn(C)c2[nH]c1=O | -0.3 | -11.6 | -16.0 | 84.5* | 14.4 | -37.6
COc1ccc(C(=O)CSc2nnc(-c3cc4ccccc4o3)n2C)cc1 | 11.8 | -1.7 | -0.1 | 11.6 | 13.5 | 1.9
Cc1ccc(Cn2c(C(=O)O)c(CNCCC3=CCCCC3)c3ccccc32)cc1 | 10.1 | 3.7 | 39.2* | 20.7 | 24.0 | 15.9
CC1(C)OC(=O)[C@@]2(C)N[C@]1(C)C[C@@H]2C(=O)Nc1ccccc1 | 1.4 | 4.9 | 0.9 | 8.3 | 4.0 | 6.0
CCN1C(SCc2ccc(F)cc2)=NS(=O)(=O)c2ccccc21 | 0.3 | 4.5 | 61.8* | -3.8 | 4.9 | 14.3
Cc1cc(C)cc(CN2CCN(c3ccc4c(c3)CCC4)C2=O)c1 | 6.5 | 20.6 | 7.0 | 8.2 | 16.5 | 12.1
N#Cc1cc([N+](=O)[O-])ccc1N1CCN(c2ccc(O)cc2)CC1 | 11.0 | 3.3 | 23.6 | -38.8 | 31.9* | 35.3*
COc1cccc2cc(-c3nnc(SCC(=O)c4ccc(F)cc4)n3C)oc12 | 18.0 | -1.2 | 0.7 | 39.4* | . | 8.6
COc1cc(O)cc2c1C(=O)O[C@@H](C[C@H]1CCC[C@H](C)O1)C2 | -1.2 | 6.9 | 4.3 | -0.7 | -11.0 | 0.1
Cc1cc(C(F)(F)F)n(-c2ccc(NC(=O)Nc3cccc(C(F)(F)F)c3)cc2)n1 | 30.2* | 31.4* | 42.6* | 15.4 | 39.0* | -5.2
Cc1ccc(NC(=O)N2CCN(c3cnn4c(C5CC5)nnc4c3)CC2)cc1 | 3.4 | 2.2 | 17.6 | -1.6 | -0.7 | 2.0
Cc1cc(=O)oc2cc(OCC(=O)Nc3cc(Cl)ccc3N3CCOCC3)ccc12 | -2.8 | 13.4 | 15.5 | 21.8 | 41.7* | 50.3*
CC(C)Oc1ccc(C(=O)NCCS(=O)(=O)N2CCN(c3ccccc3)CC2)cc1 | 6.6 | 13.8 | 9.8 | 0.1 | 1.7 | 13.0
O=C(c1ccc(-n2cccn2)c(C#Cc2cccnc2)c1)N1CCC(O)CC1 | -0.1 | -5.8 | . | 2.7 | -10.7 | .
O=C(CCSc1ccccc1)Nc1ccc(-c2nc3ccccc3o2)cc1 | 15.1 | -15.7 | -2.4 | -4.5 | 2.9 | -23.8
CCOc1ccccc1NC(=O)c1ccc(-n2nnnc2SC)cc1 | 4.1 | -5.5 | -5.9 | 2.5 | 25.9 | -27.8
CCOc1ccc(-c2nnc(-c3cnc4onc(C5CCCC5)c4c3)o2)cc1 | 31.5* | 3.9 | 0.0 | 28.2 | 2.1 | 1.0
Cc1ccc(OC(C)C(=O)Nc2cccc3ncccc23)cc1 (centres undefined) | -7.6 | -197.5 | -209.4 | -96.2 | -148.8 | i
O=C1N(CC2CC2)CCN1c1ccc2c(c1)CCC2 | 0.5 | 13.9 | 34.2* | 18.4 | 10.6 | 20.1
Cn1c(C(=O)NCc2ccccn2)cc2c(=O)[nH]c3ccccc3c21 | -0.4 | 9.8 | 37.9* | 87.4* | 80.2* | -28.8

Source: PubChem BioAssay
